# Experimental data taken from PubChem BioAssay AID1259343 (VanderVen Lab, College of Veterinary Medicine, Cornell …, 2017).
# Screen size: about 6,200 compounds; about 2,900 (47%) were called active. Rule as the data show it: active = inhibition above about 50%; inactive = the rest. The set was probably picked from earlier hits. Some of the results follow.
# Assay: Mycobacterium tuberculosis growth inhibition, primary screen (AID 1259343)
# Conditions: inhibition: at 10 µM, hits give high values; outcome: 10 uM
row,Structure (SMILES),inhibition
1,CN(CCOc1ccccc1)C(=O)c1cc(Br)c[nH]1,101% (active)
2,Cc1c(NC(=S)NC(=O)c2ccc(Br)o2)c(=O)n(-c2ccccc2)n1C,-13.3% (inactive)
3,NC(Cc1cnc[nH]1)C(=O)Nc1ccc2ccccc2c1 (centres undefined),72.9% (active)
4,CC12CCC3C(=CCc4cc(O)ccc43)C1CCC2=O (centres undefined),43.2% (inactive)
5,Nc1ccc(-c2nc(-c3ccccc3)c3cc(N)ccc3n2)cc1,29.6% (inactive)
6,CN(Cc1csc(-c2cccs2)n1)c1ccc(-c2nccn2C)nn1,68.3% (active)
7,Cc1cc(NC(=O)C2CCC2)n(-c2ccc(C(F)(F)F)cn2)n1,79.6% (active)
8,Clc1ccc(Cn2ncc3c(N4CCCCC4)ncnc32)cc1,67.1% (active)
9,CCOC(=O)CNC(=O)CSc1ncnc2c1nnn2Cc1ccc(F)cc1,-15.9% (inactive)
10,Cc1ccc(C(=O)c2ccc(CC(=O)O)n2C)cc1,52.8% (active)
11,O=C(CSC(F)(F)F)Nc1cnn(-c2ccccc2)c1,63.6% (active)
12,O=C(O)c1cccc(=O)n1CCOc1ccccc1Cl,53.1% (active)
13,CCc1nnc(NS(=O)(=O)c2ccccc2Cl)s1,80.2% (active)
14,Cc1nc(N)sc1N=Nc1cc(C(F)(F)F)ccc1Cl,18.3% (inactive)
15,O=C(Nc1ccc(F)cc1F)N1CCC(Cc2ccc(C(F)(F)F)cc2)CC1,62.3% (active)
16,CCCCCCNC(=O)Nc1ccc(S(=O)(=O)Nc2ccc(CCNC[C@H](O)COc3ccc(O)cc3)cc2)cc1,18.9% (inactive)
17,COc1ccc(N2CN=C3SCC(=O)N3C2)cc1,95.9% (active)
18,CC(C)(C)c1ccc(OCc2ccc(-c3nnco3)cc2)cc1,49.7% (inactive)
19,O=S(=O)(NC1CCCCCC1)c1ccc(Cl)cc1,76.5% (active)
20,Cc1nc(-c2c[nH]c(C(=O)N(C)C3CCC(C)CC3)c2)cs1 (centres undefined),29.5% (inactive)
21,FC(F)(F)CCc1ccnc(N[C@@H]2C[C@H]2c2ccccc2)n1,30.5% (inactive)
22,N#Cc1cccc(COC(=O)CC(NC(N)=O)c2cccs2)c1 (centres undefined),-9.57% (inactive)

row,Structure (SMILES),inhibition
1,O=C1c2ccccc2-c2nn(CN3CCN(c4ccccc4)CC3)c3cccc1c23,31.3% (inactive)
2,O=C(NCc1ccoc1)N1CCN(Cc2ccc(Cl)s2)CC1,2.21% (inactive)
3,O=c1ccc([N+](=O)[O-])ccc1Nc1ccccn1,82.3% (active)
4,CCc1ccc(Nc2nnc(SCC(N)=O)s2)cc1,36.7% (inactive)
5,N#Cc1ccc(OCCn2nccc2-c2ccncc2)cc1,61.2% (active)
6,NC(=S)Nc1ccc(Cl)cc1,7.09% (inactive)
7,COc1cc(C(=O)Nc2cc(C3CC3)nn2-c2nc(C)c(C)c(=O)[nH]2)cc(OC)c1OC,100% (active)
8,CCCCN(C)c1ccc(C(=O)N2CCc3sccc3C2)cc1,9.79% (inactive)
9,N#Cc1ccc(S(=O)(=O)NC(=O)c2sccc2C2CC2)cc1,67.6% (active)
10,O=C1c2cccc([N+](=O)[O-])c2C(=O)N1CNc1ccc(Cl)c(Cl)c1,45.5% (inactive)
11,O=c1[nH]c(=S)[nH]c2sccc12,-6.61% (inactive)
12,COCC(C)NC(=O)C12CCC(C)(C(=O)O1)C2(C)C (centres undefined),100% (active)
13,O=C1N(c2ccc3c(c2)OCO3)C(c2ccc3c(c2)OCO3)C1(F)F (centres undefined),102% (active)
14,CC(C)N=C1NN=C(c2c[nH]c3ccccc23)C(c2ccccc2)S1 (centres undefined),2.32% (inactive)
15,Cc1cccc(-c2ccc(NC(=O)C3CCN(C(=O)CC4=CCCCC4)CC3)cc2)c1,90.9% (active)
16,N#CC(C#N)=NNc1ccc(F)cc1,91.2% (active)
17,O=S(=O)(Nc1ccc(C(F)(F)F)cc1)c1cccc(Cl)c1,22.9% (inactive)
18,COc1ccc(OC)c(C(=O)c2coc3ccc(OC)cc23)c1,17.3% (inactive)
19,Cc1ccc(C(=O)Nc2cc(C)nn2-c2nc(C)cc(=O)[nH]2)cc1,101% (active)
20,COc1c(C)cc(C(=O)C2CCCN(Cc3cnc(SC)nc3)C2)cc1C (centres undefined),47.7% (inactive)
21,NC(Cc1ccc(C(F)(F)F)cc1)c1csc(Nc2ccccn2)n1 (centres undefined),47% (inactive)
22,CCCCCCOc1ccc(C=C2SC(=O)NC2=O)cc1,84.7% (active)

row,Structure (SMILES),inhibition
1,O=S(=O)(Nc1ccc(F)c(Cl)c1)c1ccc(Cl)cc1F,66.8% (active)
2,CNC(=O)NC(=O)C(C)Sc1nnc(SCC(C)C)s1 (centres undefined),89.7% (active)
3,CCOc1ccc(N=C(Nc2ccc(OCC)cc2)SC)cc1,-1.39% (inactive)
4,COc1ccc(C=C2CC3C4CC=C5CC(O)CCC5(C)C4CCC3(C)C2O)cc1 (centres undefined),-0.03% (inactive)
5,O=C(Oc1ccccc1C(=O)O)c1ccccc1O,inactive
6,c1cnc2c(c1)ccc1cccnc12,95.2% (active)
7,CSc1c(C#N)c(SCC(=O)c2cc3ccccc3oc2=O)[nH]c(=O)c1C#N,83% (active)
8,S=C(NCc1ccco1)N1CCC2CCCCC2C1 (centres undefined),86.6% (active)
9,CCc1cc(=O)[nH]c(-n2nc(C)cc2NC(=O)c2cccc3ccccc23)n1,13.9% (inactive)
10,Cc1nc(COc2ccccc2C(=O)Nc2ccc(Cl)cc2C)cs1,-36.5% (inactive)
11,Clc1ccc(-c2nc(-c3ccccn3)no2)cc1,79.7% (active)
12,Brc1ccccc1-c1csc(=Nc2cccnc2)n1C1CC1,36.9% (inactive)
13,COC(=O)C1=C(C)N(C)C(=O)C12c1ccccc1-c1oc(N)nc12 (centres undefined),58.3% (active)
14,Cc1noc(-c2ccc(C(=O)NCCC(C)C)cc2)n1,-1.14% (inactive)
15,N#CCSc1nc2c(c(C3CC=CCC3)c1C#N)CCC2 (centres undefined),66.1% (active)
16,CCOc1ccc(Nc2ncnc3c2nnn3C)cc1,16.3% (inactive)
17,O=C(O)c1cc(Br)ccc1N=Cc1nc(-c2ccc(Cl)cc2)oc1O,50.4% (active)
18,Fc1ccc(Cn2nnc3c(SCc4ccccc4)ncnc32)cc1,93.4% (active)
19,O=C(CC1CCCO1)NCc1cccc(OCc2ccccc2)c1 (centres undefined),39.5% (inactive)
20,Cc1ccc(CSc2ncnc3c2nnn3Cc2ccccc2)cc1,-28.1% (inactive)
21,CC(C)Oc1cccc(CN2CCN(c3ccnc(N(C)C)n3)CC2)c1,91% (active)
22,Cc1cnn(C2CN(c3ccc(S(=O)(=O)C(F)(F)F)cc3)C2)c1,84.2% (active)

row,Structure (SMILES),inhibition
1,COc1ccc(Oc2ccc(C(=O)NCCc3cnc[nH]3)cc2)cc1,52.5% (active)
2,Cc1c(-c2cccc(NC(=O)Nc3ccccc3)c2)nc2ncccn12,18.8% (inactive)
3,COC(=O)c1ccc(CN(Cc2ccc(C)o2)C2CC2)o1,66.2% (active)
4,COc1ccccc1Cn1c(C(=O)N2CCN(C(=O)C(Cl)c3ccccc3)C(C)C2)cc2ccsc21 (centres undefined),35.9% (inactive)
5,Cc1cc(Cl)ccc1OCc1ccc(C(N)=O)cc1,68.2% (active)
6,CCOc1ccc(NC(=O)CSc2nc(=O)n3ccccc3n2)cc1,2.8% (inactive)
7,Cc1ccccc1OCC1=NN2C(=N)/C(=C/c3ccc(Br)o3)C(=O)N=C2S1,51.2% (active)
8,CC(=NNC(N)=S)C12CC3CC(CC(C3)C1)C2,14.6% (inactive)
9,O=S(=O)(Nc1ccc2c(c1)OC1(CCCC1)O2)c1cccs1,27% (inactive)
10,COc1ccc(C(=O)c2ccccc2)c(O)c1O,68.3% (active)
11,Cn1ccc(NS(=O)(=O)/C=C/c2ccc(Cl)cc2)n1,41.7% (inactive)
12,COC(=O)c1c(NC(=O)c2ccccc2Cl)sc2c1CCCC2,98.2% (active)
13,COc1cccc(C(=O)N2CCC(c3nc(-c4ccc(C(F)(F)F)cc4)no3)CC2)c1,30.8% (inactive)
14,COc1cccc(C(=O)Nc2cc(-c3cccs3)nn2-c2nc(C)cc(=O)[nH]2)c1OC,100% (active)
15,O=C(COc1ccc2oc3c(c2c1)CCCC3)NCc1cccnc1,-6.78% (inactive)
16,CSc1ncc(Cl)c(C(=O)C(C#N)c2nc3ccc(Br)cc3c(=O)[nH]2)n1 (centres undefined),15.1% (inactive)
17,O=c1c(C=NCc2ccco2)c(NCc2ccco2)nc2ccccn12,88.3% (active)
18,CCC(C)C(=O)Nc1nc(-c2ccc(OC)c(F)c2)cs1 (centres undefined),0.73% (inactive)
19,CCN1CC(=Cc2cc(C)n(C3CC3)c2C)C(=O)C(=Cc2cc(C)n(C3CC3)c2C)C1,30.3% (inactive)
20,Cc1cc(C=NNC(N)=S)c(C)n1CC(F)(F)F,4.28% (inactive)
21,Cc1ccc(OCCN(C)c2ccccc2)cn1,-0.64% (inactive)
22,OCC1(CO)COC(c2ccccc2)=N1,56.2% (active)

row,Structure (SMILES),inhibition
1,CC(C)C1CC(=NNC(N)=S)C=C2CCCCC21 (centres undefined),102% (active)
2,CCc1cc2c(=O)n(CCC(C)C)c(=S)[nH]c2s1,-39.7% (inactive)
3,CC(=O)N1N=C(c2ccco2)OC1C(=O)N[C@@H]1C[C@@H]2C[C@H](C1C)C2(C)C (some centres undefined),8.4% (inactive)
4,O=S1(=O)CCC(=NNc2ccc(Cl)cc2)c2cc(F)ccc21,45% (inactive)
5,Fc1ccc(C2=NN3C(C2)c2ccccc2OC3c2ccncc2)cc1 (centres undefined),14% (inactive)
6,O=C(NCCc1ccco1)c1ccc(Br)cc1F,5.5% (inactive)
7,O=c1[nH]nc(SCc2cc(Cl)ccc2Cl)c(=O)[nH]1,54.7% (active)
8,Cc1cc(C)cc(CN2CCC(CCc3ccc(C(F)(F)F)cc3)CC2)c1,-22.4% (inactive)
9,CCCn1nc(C(=O)NC(C)c2nnc3n2CCC3)ccc1=O (centres undefined),3.57% (inactive)
10,CN(CC1COc2ccccc2O1)C(=O)CCl (centres undefined),-21.8% (inactive)
11,O=S(N1CCc2ccccc2C1)C12CC3CC(CC(C3)C1)C2 (centres undefined),80.3% (active)
12,CN(C)c1ccccc1NC(=O)c1ccccc1OC(F)F,23.1% (inactive)
13,O=C(Cc1coc(-c2ccccc2)n1)NC1CCCC1,21.1% (inactive)
14,CN(CCO)CC(O)Cn1c2ccc(Br)cc2c2cc(Br)ccc21 (centres undefined),69.2% (active)
15,COc1ccc(NC(C)c2nc(-c3ccco3)no2)cc1 (centres undefined),94.9% (active)
16,O=C1NC(=S)SC1=Cc1c(F)cccc1F,74.2% (active)
17,O=C(CN1CCc2ccccc2C1)Nc1nc(-c2cc3ccccc3o2)cs1,5.08% (inactive)
18,OCc1ccccc1-c1ccc(-c2nc(CCc3ccccc3)no2)cn1,75.2% (active)
19,Cc1nc(-n2nc(-c3cccs3)cc2N)[nH]c(=O)c1C,92.4% (active)
20,COc1cccc(C=NNc2nc(-c3ccccc3)c(C)s2)c1OC,91.8% (active)
21,Cc1cccc(CN(CCN2CCOCC2)Cc2ccc(C(O)(c3cccc(F)c3)c3cccc(F)c3)o2)c1,17.9% (inactive)
